# Test results taken from PubChem BioAssay (EPA / NIEHS).
# Records with an inconclusive call do not appear. Active and inactive are the calls of the source. Rule for the calls: active = hit-call score of the fitted dose curve at least 0.9, where 1 is the maximum; inconclusive = response in the unintended direction; inactive = score below 0.9.
# Tested on: not listed separately
# Assay: TOX21_p53_BLA_p4_viability: Viability Assessment in the Tox21 HCT-116 p53 Agonism Beta-lactamase Assay, Phase 4 (AID 2283597);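 note: hits lower the luminescence signal meaning cytotoxicity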
# Summary of the method: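 HCT-116 p53-bla cells, 4000/well, dosed after 5 h attachment and incubated 16 h at 37 °C, 5% CO2. Viability from CellTiter-Glo ATP luminescence after 30 min at room temperature, taken after the beta-lactamase read; loss of signal indicates cytotoxicity.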
row,Compound,outcome
1,C[N+](C)(C)CCCCCC[N+](C)(C)C,inactive
2,OCC(O)c1ccccc1 (stereo unspecified),inactive
3,Nc1ccc(NCCO)c([N+](=O)[O-])c1,inactive
4,CC(=O)c1c(C)c([N+](=O)[O-])c(C(C)(C)C)c([N+](=O)[O-])c1C,inactive
5,COC(CC(C)CCCC(C)(C)O)OC (stereo unspecified),inactive
6,O=C(Nc1ccc2c(O)c(N=Nc3ccc(N=Nc4ccc(S(=O)(=O)O)cc4)cc3)c(S(=O)(=O)O)cc2c1)c1ccccc1,inactive
7,Nc1c(Cl)cc(Cl)cc1[N+](=O)[O-],inactive
8,Cc1ccc2c(c1)C(=O)OC2=O,inactive
9,CCOC(=O)COC(=O)c1cc(Oc2ccc(C(F)(F)F)cc2Cl)ccc1[N+](=O)[O-],inactive

# Biological target: Cellular tumor antigen p53 (Homo sapiens) (UniProt P04637)
# Sequence (P04637 whole entry, looked up): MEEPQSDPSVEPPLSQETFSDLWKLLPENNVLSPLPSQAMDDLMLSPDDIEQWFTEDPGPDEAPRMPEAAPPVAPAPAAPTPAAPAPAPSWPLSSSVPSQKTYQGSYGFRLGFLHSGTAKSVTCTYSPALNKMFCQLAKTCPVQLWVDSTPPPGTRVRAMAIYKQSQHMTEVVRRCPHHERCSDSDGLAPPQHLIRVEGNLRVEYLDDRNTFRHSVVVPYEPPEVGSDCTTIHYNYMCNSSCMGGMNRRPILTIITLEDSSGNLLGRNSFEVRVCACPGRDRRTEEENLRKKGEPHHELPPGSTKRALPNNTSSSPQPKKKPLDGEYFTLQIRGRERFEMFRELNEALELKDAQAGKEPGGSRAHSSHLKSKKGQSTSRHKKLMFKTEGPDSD
# Assay: TOX21_p53_BLA_p5_ratio: Tox21 HCT-116 p53 Agonism Beta-lactamase Assay, Ratio, Phase 5 (AID 2283599)
# Summary of the method: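 HCT-116 p53-bla cells (4000/well) plated 5 h, dosed with compound (217-fold DMSO dilution) for 16 h at 37 C; CCF4-AM substrate 2 h at room temperature. Activity is the 460/530 nm emission ratio (405 nm excitation), fitted in gain-of-signal direction versus DMSO.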
row,Compound,outcome
1,CC[N+](C)(CC)CC,inactive
2,O=C1OC[C@H](Cc2cccc(O)c2)[C@H]1Cc1cccc(O)c1,inactive
3,C=CC(=O)OCCC#N,inactive
4,C[N+](C)(C)CCCCCC[N+](C)(C)C,inactive
5,CCC(C)S (stereo unspecified),inactive
6,COC(C)(C)CCO,inactive
7,O=CN1CCOCC1,inactive
8,OCC(O)c1ccccc1 (stereo unspecified),inactive
9,CCCCCCCCSCCO,inactive
10,Nc1ccc(NCCO)c([N+](=O)[O-])c1,inactive
11,CCCCOC(=O)CCCCCCCC(=O)OCCCC,inactive
12,CC(=O)c1c(C)c([N+](=O)[O-])c(C(C)(C)C)c([N+](=O)[O-])c1C,inactive
13,COC(CC(C)CCCC(C)(C)O)OC (stereo unspecified),inactive
14,CCOCCOCCOCC,inactive
15,Cc1ccc(C)o1,inactive
16,CC(C)CCOC(=O)c1ccccc1,inactive
17,CCCCC(CC)(CO)CO,inactive
18,CCOc1ccccc1O,inactive
19,COc1cc(CCC(C)=O)ccc1O,inactive
20,CC(C)NCC(O)COc1ccc(CC(N)=O)cc1 (stereo unspecified),inactive
21,C#CC(C)(O)CC(C)C (stereo unspecified),inactive
22,CCc1ccc(O)c(OC)c1,inactive
23,Cc1ccc2c(c1)C(=O)OC2=O,inactive
24,CCCCCCCC(=O)OCCCCCC,inactive
25,CCCCCCCCCCCC(=O)OC[C@@H](O)[C@H]1OC[C@H](O)[C@H]1O,inactive
26,c1ccc(CCc2ccccc2)cc1,inactive
27,CCCCCCCCCCCCCC(=O)OCC(O)CO (stereo unspecified),inactive

# Tested on: not listed separately
# Assay: TOX21_p53_BLA_p5_viability: Viability Assessment in the Tox21 HCT-116 p53 Agonism Beta-lactamase Assay, Phase 5 (AID 2283600)
# Summary of the method: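 HCT-116 p53 beta-lactamase reporter cells, 4000/well, were exposed to compound (pin transfer, 217-fold dilution) for 16 hours at 37C. Cellular ATP was read by CellTiter-Glo luminescence after 30 min at room temperature.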
row,Compound,outcome
1,O=C1OC[C@H](Cc2cccc(O)c2)[C@H]1Cc1cccc(O)c1,inactive
2,C=CC(=O)OCCC#N,inactive
3,COS(=O)(=O)O,inactive
4,CCC(C)S (stereo unspecified),inactive
5,COC(C)(C)CCO,inactive
6,CC(=O)c1c(C)c([N+](=O)[O-])c(C(C)(C)C)c([N+](=O)[O-])c1C,inactive
7,CCOC(=O)CCc1ccccc1,inactive
8,CC(Oc1cc(Cl)ccc1Cl)C(=O)O (stereo unspecified),inactive
9,CC(C)CCOC(=O)c1ccccc1,inactive
10,CCCCC(CC)(CO)CO,inactive
11,CCOc1ccccc1O,inactive
12,CS(=O)(=O)c1ccc(C2=C(c3ccccc3)C(=O)OC2)cc1,inactive
13,CC(C)NCC(O)COc1ccc(CC(N)=O)cc1 (stereo unspecified),inactive
14,C#CC(C)(O)CC(C)C (stereo unspecified),inactive
15,CC1=CC[C@@]23C[C@@H]1C(C)(C)[C@@H]2CC[C@H]3C,inactive
16,Cc1cc(CCC(=O)OCCOCCOCCOC(=O)CCc2cc(C)c(O)c(C(C)(C)C)c2)cc(C(C)(C)C)c1O,inactive
17,CCOc1ccc(N=Nc2ccc(C=Cc3ccc(N=Nc4ccc(OCC)cc4)cc3S(=O)(=O)O)c(S(=O)(=O)O)c2)cc1,inactive
18,Nc1c(Cl)cc(Cl)cc1[N+](=O)[O-],inactive
19,Cc1ccc2c(c1)C(=O)OC2=O,inactive
20,CCCCCCCC(=O)OCCCCCC,inactive
21,CCCCCCCCCCCC(=O)OC[C@@H](O)[C@H]1OC[C@H](O)[C@H]1O,inactive
22,CCOC(=O)COC(=O)c1cc(Oc2ccc(C(F)(F)F)cc2Cl)ccc1[N+](=O)[O-],inactive
23,c1ccc(CCc2ccccc2)cc1,inactive
24,CCCCCCCCCCCCCC(=O)OCC(O)CO (stereo unspecified),inactive

# Biological target: Cellular tumor antigen p53 (Homo sapiens) (UniProt P04637)
# Assay: TOX21_p53_BLA_p4_ratio: Tox21 HCT-116 p53 Agonism Beta-lactamase Assay, Ratio, Phase 4 (AID 2283601)
# Summary of the method: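 HCT-116 p53 beta-lactamase reporter cells (4000/well) preincubated 5 h, then compound (217-fold dilution of DMSO stock) for 16 h at 37C. CCF4-AM substrate added 2 h at room temperature; 460/530 nm emission ratio fitted upward versus DMSO.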
row,Compound,outcome
1,CC[N+](C)(CC)CC,inactive
2,O=C1OC[C@H](Cc2cccc(O)c2)[C@H]1Cc1cccc(O)c1,inactive
3,C=CC(=O)OCCC#N,inactive
4,COS(=O)(=O)O,inactive
5,C[N+](C)(C)CCCCCC[N+](C)(C)C,inactive
6,COC(C)(C)CCO,inactive
7,O=CN1CCOCC1,inactive
8,OCC(O)c1ccccc1 (stereo unspecified),inactive
9,Nc1ccc(NCCO)c([N+](=O)[O-])c1,inactive
10,CC(=O)c1c(C)c([N+](=O)[O-])c(C(C)(C)C)c([N+](=O)[O-])c1C,inactive
11,O=C(O)c1cc(C(=O)O)cc([N+](=O)[O-])c1,inactive
12,COC(CC(C)CCCC(C)(C)O)OC (stereo unspecified),inactive
13,CC(C)Nc1nc(N)nc(Cl)n1,inactive
14,Cc1ccc(C)o1,inactive
15,CC(C)CCOC(=O)c1ccccc1,inactive
16,CCCCC(CC)(CO)CO,inactive
17,CCOc1ccccc1O,inactive
18,CS(=O)(=O)c1ccc(C2=C(c3ccccc3)C(=O)OC2)cc1,inactive
19,Cc1cc(CCC(=O)OCCOCCOCCOC(=O)CCc2cc(C)c(O)c(C(C)(C)C)c2)cc(C(C)(C)C)c1O,inactive
20,CCOc1ccc(N=Nc2ccc(C=Cc3ccc(N=Nc4ccc(OCC)cc4)cc3S(=O)(=O)O)c(S(=O)(=O)O)c2)cc1,inactive
21,O=C(Nc1ccc2c(O)c(N=Nc3ccc(N=Nc4ccc(S(=O)(=O)O)cc4)cc3)c(S(=O)(=O)O)cc2c1)c1ccccc1,inactive
22,Nc1c(Cl)cc(Cl)cc1[N+](=O)[O-],inactive
23,Cc1ccc2c(c1)C(=O)OC2=O,inactive
24,CCCCCCCC(=O)OCCCCCC,inactive
25,CCCCCCCCCCCC(=O)OC[C@@H](O)[C@H]1OC[C@H](O)[C@H]1O,inactive
26,c1ccc(CCc2ccccc2)cc1,inactive
